According to PubChem BioAssay (NCATS):
“And” between values parts separate entries of the source, which are not always exact repeats. Identical values can stand only once. Results filed as inconclusive are left out. The source made the active and inactive calls. Unless noted, calls come from the whole dose curve.

Columns and labels:
[1] = Cell Viability - LYMP2-015 (AID 971; active = well fitted curve in the direction sought with a large enough effect; an effect the other way counts as inactive or inconclusive; note: nearly all actives have a fitted effect of over 55% in size; note: potency is the fitted concentration of half-maximal effect)
Outline: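 Human lymphoblastoid cells (2500/well) in complete medium were preincubated 5 hr at 37 C, then compound-treated 24 hr at 37 C. Intracellular ATP was read by CellTiter-Glo luminescence after 30 min at room temperature; AC50 came from Hill-equation concentration-response fits.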

[2] = Cell Viability - LYMP2-024 (AID 988; active = well fitted curve in the direction sought with a large enough effect; an effect the other way counts as inactive or inconclusive; note: nearly all actives have a fitted effect of over 60% in size; note: potency is the fitted concentration of half-maximal effect)
Outline: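 Human lymphoblastoid cells (2500/well) in complete medium were preincubated 5 hr at 37 C, then exposed to compounds for 24 hr at 37 C. Intracellular ATP was read by CellTiter-Glo luminescence; AC50 from Hill-equation fits of concentration-response data.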

[3] = biological target: Estrogen receptor (Homo sapiens) (UniProt P03372); test: qHTS assay for small molecule antagonists of estrogen receptor alpha signaling (AID 588513; active = well fitted curve in the direction sought with a large enough effect in the signal ratio, with a control signal flat, not every such curve was filed as active; the % refers to the signal ratio; note: % is set by controls: 0 for no effect and ±100 for the full control effect)
Sequence of Estrogen receptor (Homo sapiens) (P03372 whole entry, looked up): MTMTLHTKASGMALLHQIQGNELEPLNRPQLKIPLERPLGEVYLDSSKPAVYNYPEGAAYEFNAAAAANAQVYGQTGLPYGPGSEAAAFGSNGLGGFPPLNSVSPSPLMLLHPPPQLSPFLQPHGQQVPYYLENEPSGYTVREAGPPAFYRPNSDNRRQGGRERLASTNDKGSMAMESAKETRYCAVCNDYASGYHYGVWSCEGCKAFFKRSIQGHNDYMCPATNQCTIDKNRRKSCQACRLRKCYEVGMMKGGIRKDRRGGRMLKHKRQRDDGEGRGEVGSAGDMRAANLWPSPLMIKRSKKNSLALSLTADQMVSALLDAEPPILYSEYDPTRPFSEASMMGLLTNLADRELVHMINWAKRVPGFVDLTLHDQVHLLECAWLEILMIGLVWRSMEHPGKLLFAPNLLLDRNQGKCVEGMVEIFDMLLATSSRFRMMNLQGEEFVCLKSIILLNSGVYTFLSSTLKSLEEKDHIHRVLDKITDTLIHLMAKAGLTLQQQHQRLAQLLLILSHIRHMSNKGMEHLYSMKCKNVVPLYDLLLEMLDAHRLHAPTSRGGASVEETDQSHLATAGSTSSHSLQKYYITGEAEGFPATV
Outline: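 Fluorescence from CCF4 substrate after 2 h at room temperature gave reporter activity; cells had been exposed to compound and 0.5nM 17-beta-estradiol for 18 h at 37 C. Hill-equation fitting yielded IC50 and maximal response.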

[4] = biological target: Glucocorticoid receptor (Homo sapiens) (UniProt P04150); test: qHTS assay for small molecule agonists of glucocorticoid receptor signaling (AID 588532; active = well fitted curve in the direction sought with a large enough effect in the signal ratio, with a control signal flat; the % refers to the signal ratio;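 note: 100% = dexamethasone at 0.1 µM and 0% = DMSO only wells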); conditions: HeLa MMTV-bla, beta-lactamase ratio, agonist, 18 h; stronger effect = higher value; percent of dexamethasone control, DMSO zero
Sequence of Glucocorticoid receptor (Homo sapiens) (P04150 whole entry, looked up): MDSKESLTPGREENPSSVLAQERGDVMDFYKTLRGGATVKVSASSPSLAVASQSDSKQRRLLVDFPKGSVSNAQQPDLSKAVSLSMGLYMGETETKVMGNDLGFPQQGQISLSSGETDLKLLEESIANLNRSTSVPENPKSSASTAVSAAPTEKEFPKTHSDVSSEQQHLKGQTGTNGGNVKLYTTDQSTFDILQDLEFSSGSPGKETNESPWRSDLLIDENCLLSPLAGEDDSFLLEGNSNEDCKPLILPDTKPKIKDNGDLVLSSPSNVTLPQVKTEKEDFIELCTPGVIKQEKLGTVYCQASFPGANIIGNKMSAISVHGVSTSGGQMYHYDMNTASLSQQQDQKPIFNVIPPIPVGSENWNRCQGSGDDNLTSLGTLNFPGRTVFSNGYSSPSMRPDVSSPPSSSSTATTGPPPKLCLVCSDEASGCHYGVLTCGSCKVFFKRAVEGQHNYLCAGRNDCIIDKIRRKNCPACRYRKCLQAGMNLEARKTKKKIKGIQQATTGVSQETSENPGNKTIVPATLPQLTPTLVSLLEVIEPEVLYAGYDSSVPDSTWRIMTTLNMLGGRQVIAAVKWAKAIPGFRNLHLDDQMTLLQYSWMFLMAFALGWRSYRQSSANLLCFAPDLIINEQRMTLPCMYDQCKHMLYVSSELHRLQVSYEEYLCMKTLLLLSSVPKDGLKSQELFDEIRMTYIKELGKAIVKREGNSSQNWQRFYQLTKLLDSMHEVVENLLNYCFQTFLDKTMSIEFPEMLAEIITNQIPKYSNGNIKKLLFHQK
Outline: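 Quantitative HTS using CellSensor MMTV-bla HeLa cells in charcoal/dextran-treated serum; compounds tested up to 92 uM. After 18 h at 37 C, CCF4 dye reported reporter induction.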

[5] = biological target: Peroxisome proliferator-activated receptor delta (Homo sapiens) (UniProt Q03181); test: qHTS assay for small molecule agonists of peroxisome proliferator-activated receptor delta signaling (AID 588534);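 note: 0% = DMSO basal wells and 100% = positive control agonist at 10 µM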
Sequence of Peroxisome proliferator-activated receptor delta (Homo sapiens) (Q03181 whole entry, looked up): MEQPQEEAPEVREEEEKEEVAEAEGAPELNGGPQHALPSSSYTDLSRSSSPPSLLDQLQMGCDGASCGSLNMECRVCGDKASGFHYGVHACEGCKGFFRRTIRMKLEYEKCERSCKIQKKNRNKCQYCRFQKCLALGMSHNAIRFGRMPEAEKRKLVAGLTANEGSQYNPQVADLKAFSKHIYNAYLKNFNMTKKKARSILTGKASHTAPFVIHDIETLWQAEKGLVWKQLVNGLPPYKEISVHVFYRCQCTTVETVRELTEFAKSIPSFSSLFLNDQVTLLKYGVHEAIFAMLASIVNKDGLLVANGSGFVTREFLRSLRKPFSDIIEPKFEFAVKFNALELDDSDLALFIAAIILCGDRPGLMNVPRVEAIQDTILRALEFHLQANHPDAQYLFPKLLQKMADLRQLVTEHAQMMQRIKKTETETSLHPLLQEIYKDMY
Outline: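 Cell-based beta-lactamase reporter assay run in agonist mode: cells seeded and incubated 5 hrs at 37 C, compounds added and incubated 18 hrs at 37 C. CCF4 dye fluorescence read after 2 hrs at RT; EC50 and efficacy from Hill fits.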

[6] = biological target: Peroxisome proliferator-activated receptor gamma (Homo sapiens) (UniProt P37231); test: qHTS assay for small molecule agonists of peroxisome proliferator-activated receptor gamma signaling (AID 588536; active = well fitted curve in the direction sought with a large enough effect in the signal ratio, with a control signal flat, not every such curve was filed as active; the % refers to the signal ratio;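 note: 0% = DMSO basal wells and 100% = rosiglitazone at 2 µM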)
Sequence of Peroxisome proliferator-activated receptor gamma (Homo sapiens) (P37231 whole entry, looked up): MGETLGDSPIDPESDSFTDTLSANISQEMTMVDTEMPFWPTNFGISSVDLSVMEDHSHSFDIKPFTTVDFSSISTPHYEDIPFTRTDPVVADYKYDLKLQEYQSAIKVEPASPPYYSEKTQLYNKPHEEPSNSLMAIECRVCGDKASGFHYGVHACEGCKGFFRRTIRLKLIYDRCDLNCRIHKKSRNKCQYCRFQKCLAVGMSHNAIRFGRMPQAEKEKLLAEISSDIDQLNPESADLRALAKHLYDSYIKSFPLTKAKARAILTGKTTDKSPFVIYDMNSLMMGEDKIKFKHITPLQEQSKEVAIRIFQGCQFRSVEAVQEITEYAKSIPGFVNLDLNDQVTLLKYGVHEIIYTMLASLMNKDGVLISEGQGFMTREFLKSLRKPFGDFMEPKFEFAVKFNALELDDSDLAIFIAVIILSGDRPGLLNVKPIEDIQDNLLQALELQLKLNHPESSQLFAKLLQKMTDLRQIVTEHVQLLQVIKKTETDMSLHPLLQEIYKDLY
Outline: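 HEK293 UAS-bla reporter line, 1% charcoal/dextran FBS; titration, 16 h, 37 C; CCF4 loading 2 h RT; fluorescence 460/530 nm. Normalized to rosiglitazone 2 uM = 100%, DMSO = 0%.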

[7] = biological target: Vitamin D3 receptor (Homo sapiens) (UniProt P11473); test: qHTS assay for small molecule antagonists of vitamin D receptor signaling (AID 588541);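 note: receptor activated by calcitriol during compound treatment; series mostly up to about 77 µM; % is set by controls: 0 for no effect and ±100 for the full control effect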
Sequence of Vitamin D3 receptor (Homo sapiens) (P11473 whole entry, looked up): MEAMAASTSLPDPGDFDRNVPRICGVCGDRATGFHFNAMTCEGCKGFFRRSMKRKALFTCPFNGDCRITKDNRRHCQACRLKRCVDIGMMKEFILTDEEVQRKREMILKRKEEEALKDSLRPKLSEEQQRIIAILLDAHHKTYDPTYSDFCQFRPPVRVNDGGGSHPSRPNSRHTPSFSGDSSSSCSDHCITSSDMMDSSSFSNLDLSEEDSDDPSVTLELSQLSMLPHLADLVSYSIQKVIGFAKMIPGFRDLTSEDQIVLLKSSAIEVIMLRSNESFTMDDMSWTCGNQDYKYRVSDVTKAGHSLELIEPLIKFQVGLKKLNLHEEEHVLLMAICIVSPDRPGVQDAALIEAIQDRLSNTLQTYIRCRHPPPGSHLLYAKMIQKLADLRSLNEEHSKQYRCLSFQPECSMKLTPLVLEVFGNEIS
Outline: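 Antagonist-mode beta-lactamase reporter assay: HEK293T VDR-UAS-bla cells were exposed to titrated compound alongside 1-alpha,25-dihydroxyvitamin D3 at 3 nM final for 16 h. Values were normalized to the 50 nM agonist control and DMSO basal, with IC50 and efficacy from Hill equation fits.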

[8] = biological target: Thyroid hormone receptor beta (Homo sapiens) (UniProt P10828); test: qHTS assay for small molecule agonists of thyroid hormone receptor beta signaling (AID 588545)
Sequence of Thyroid hormone receptor beta (Homo sapiens) (P10828 whole entry, looked up): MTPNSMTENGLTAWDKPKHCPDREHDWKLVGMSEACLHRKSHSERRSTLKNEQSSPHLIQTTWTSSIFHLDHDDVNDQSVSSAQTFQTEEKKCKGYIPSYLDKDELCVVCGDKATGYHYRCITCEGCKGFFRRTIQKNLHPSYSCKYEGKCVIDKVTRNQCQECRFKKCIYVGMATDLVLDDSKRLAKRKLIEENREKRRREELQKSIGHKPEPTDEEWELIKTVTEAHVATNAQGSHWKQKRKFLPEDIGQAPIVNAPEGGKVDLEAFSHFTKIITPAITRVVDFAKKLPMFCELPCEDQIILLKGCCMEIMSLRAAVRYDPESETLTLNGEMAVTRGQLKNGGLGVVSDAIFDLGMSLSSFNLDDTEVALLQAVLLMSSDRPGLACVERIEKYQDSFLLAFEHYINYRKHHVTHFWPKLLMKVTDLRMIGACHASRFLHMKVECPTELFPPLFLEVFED
Outline: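 HEK 293 TR-UAS-bla; agonist mode; 18 hrs, 37 C; CCF4, ex 405/em 460 and 530 nm; norm. T3 10 nM = 100%, DMSO = 0%; Hill fit → EC50, efficacy.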

[9] = biological target: Thyroid hormone receptor beta (Homo sapiens) (UniProt P10828); test: qHTS assay for small molecule antagonists of thyroid hormone receptor beta signaling (AID 588547; active = well fitted inhibition curve with a large enough effect in the signal ratio, with a control signal flat, not every such curve was filed as active; the % refers to the signal ratio;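 note: cells stimulated with 0.4 nM T3 agonist during compound exposure; series mostly up to about 77 µM; % is set by controls: 0 for no effect and ±100 for the full control effect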); conditions: TR-UAS-bla HEK293, beta-lactamase ratio, antagonist mode, 18 h
Outline: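 Inhibition of T3-driven (0.4nM final) beta-lactamase reporter activity was measured over 0.59 nM to 92 uM compound after 18 h at 37 C. The cells were GripTite HEK293 TR-UAS-bla in charcoal/dextran-stripped serum, with CCF4 ratio read-out and IC50 from Hill fits.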

[10] = biological target: Voltage-gated inwardly rectifying potassium channel KCNH2 (Homo sapiens) (UniProt Q12809); test: qHTS Assay for Small Molecule Inhibitors of the Human hERG Channel Activity (AID 588834; active = well fitted curve in the direction sought with a large enough effect; an effect the other way counts as inactive or inconclusive;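 note: top concentration of the series differs between compounds; % is set by controls: 0 for no effect and ±100 for the full control effect; lower thallium flux fluorescence means stronger hERG block; nearly all actives have a fitted effect of over 50% in size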)
Sequence of Voltage-gated inwardly rectifying potassium channel KCNH2 (Homo sapiens) (Q12809 whole entry, looked up): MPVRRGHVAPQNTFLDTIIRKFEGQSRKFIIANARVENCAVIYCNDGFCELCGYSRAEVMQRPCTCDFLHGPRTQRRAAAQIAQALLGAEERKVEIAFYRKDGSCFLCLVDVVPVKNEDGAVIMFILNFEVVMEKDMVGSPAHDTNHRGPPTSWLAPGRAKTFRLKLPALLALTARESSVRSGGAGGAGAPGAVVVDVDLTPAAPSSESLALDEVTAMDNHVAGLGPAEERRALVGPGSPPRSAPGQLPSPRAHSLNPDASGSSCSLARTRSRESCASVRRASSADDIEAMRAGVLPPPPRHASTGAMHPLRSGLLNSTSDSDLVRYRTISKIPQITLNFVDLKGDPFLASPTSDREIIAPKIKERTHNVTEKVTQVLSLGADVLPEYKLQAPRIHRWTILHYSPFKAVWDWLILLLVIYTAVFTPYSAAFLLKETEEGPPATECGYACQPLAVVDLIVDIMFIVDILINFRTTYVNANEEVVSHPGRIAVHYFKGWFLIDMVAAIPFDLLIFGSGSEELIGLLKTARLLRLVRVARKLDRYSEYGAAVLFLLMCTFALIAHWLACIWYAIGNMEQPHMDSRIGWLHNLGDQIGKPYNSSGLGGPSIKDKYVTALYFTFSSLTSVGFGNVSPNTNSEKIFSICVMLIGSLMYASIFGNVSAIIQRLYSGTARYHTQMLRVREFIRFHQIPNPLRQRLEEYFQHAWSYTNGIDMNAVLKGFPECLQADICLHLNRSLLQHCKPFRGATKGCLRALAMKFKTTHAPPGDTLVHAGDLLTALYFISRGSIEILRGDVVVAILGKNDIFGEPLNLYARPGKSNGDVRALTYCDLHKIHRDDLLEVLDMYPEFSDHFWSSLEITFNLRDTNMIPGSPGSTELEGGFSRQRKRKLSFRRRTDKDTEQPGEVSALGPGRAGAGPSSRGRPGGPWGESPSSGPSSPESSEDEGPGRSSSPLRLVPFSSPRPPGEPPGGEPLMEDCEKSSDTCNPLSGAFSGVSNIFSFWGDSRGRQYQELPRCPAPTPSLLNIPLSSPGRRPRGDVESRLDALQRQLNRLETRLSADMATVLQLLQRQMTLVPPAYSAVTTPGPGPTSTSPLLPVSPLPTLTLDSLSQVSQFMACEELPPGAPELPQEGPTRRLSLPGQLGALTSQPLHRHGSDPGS
Outline: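 hERG-BacMam U2OS, 2000 cells/well; 0.7X FluxOR loading 1 hr RT dark; cpd ~10 min 37 °C; stim buffer; FDSS fluorescence 2 min @ 1 s; AC50 Hill fit.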

[11] = qHTS assay for small molecule agonists of the antioxidant response element (ARE) signaling pathway (AID 651741; active = well fitted activation curve with a large enough effect in the signal ratio; the % refers to the signal ratio; note: potency is the fitted concentration of half-maximal effect; for activation: % of control where 0% means no effect)
Outline: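 Seeding 2,000 ARE-bla HepG2 cells per well preceded a 5 h incubation at 37 C/5% CO2 and a 16 h compound exposure at 37 C. Beta-lactamase reporter activity was then quantified by fluorescence after 2 h with LiveBLAzer B/G FRET substrate.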

[12] = qHTS assay for small molecule activators of the p53 signaling pathway (AID 651743; active = well fitted activation curve with a large enough effect in the signal ratio, not every such curve was filed as active; the % refers to the signal ratio; note: series mostly up to about 92 µM; % of control where 0% means no effect); conditions: HCT-116 p53RE-bla, beta-lactamase FRET ratio, 16 h; activation: stronger effect = higher value
Outline: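 Screen for p53 pathway agonists uses stably transfected p53RE-bla HCT-116 cells, 4,000 per well, treated 16 h at 37 C with compounds in DMSO.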

[13] = qHTS assay for small molecule activators of the nuclear factor-kappa B (NF-kB) signaling pathway (AID 651749; active = well fitted activation curve with a large enough effect in the signal ratio; the % refers to the signal ratio; note: series mostly up to about 77 µM; % of control where 0% means no effect); conditions: NF-kB-bla ME-180 cells, beta-lactamase FRET ratio, 16 h; stronger effect = higher value
Outline: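 Stably transfected ME-180 line; NF-kB response element upstream of beta-lactamase. Treatment: compound or DMSO, 16 hr. Detection: fluorescent FRET substrate.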

[14] = qHTS assay for small molecule disruptors of the mitochondrial membrane potential - 1 hr assay (AID 651754); note: % is set by controls: 0 for no effect and ±100 for the full control effect; nearly all actives have a fitted effect of over 35% in size
Outline: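 HepG2 cells, attached overnight at 37C, were exposed to compound or DMSO vehicle for 1 hr at 37C, 5% CO2, then stained with Mito-MPS dye for 30 min. Red aggregate versus green monomer fluorescence reports membrane potential.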

[15] = biological target: Glucocorticoid receptor (Homo sapiens) (UniProt P04150); test: qHTS assay for small molecule antagonists of glucocorticoid receptor signaling (AID 588533; active = well fitted inhibition curve with a large enough effect in the signal ratio, with a control signal flat, not every such curve was filed as active; the % refers to the signal ratio;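 note: cells stimulated with 2 nM dexamethasone as agonist; % is set by controls: 0 for no effect and ±100 for the full control effect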)
Outline: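 Antagonist-mode qHTS: compound titrations added to GRE-bla HeLa cells, then dexamethasone 2 nM final; 18 h, 37 C. CCF4 FRET fluorescence normalized to dexamethasone and DMSO; IC50 from Hill fit.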

[16] = biological target: Peroxisome proliferator-activated receptor gamma (Homo sapiens) (UniProt P37231); test: qHTS assay for small molecule antagonists of peroxisome proliferator-activated receptor gamma signaling (AID 588537; active = well fitted inhibition curve with a large enough effect in the signal ratio, with a control signal flat, not every such curve was filed as active; the % refers to the signal ratio;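 note: reporter cells co-stimulated with 50 nM rosiglitazone agonist during compound treatment; % of control where 0% means no effect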)
Outline: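 Inhibitors of agonist-stimulated UAS-bla reporter activity were sought in HEK293 cells; rosiglitazone (50 nM) defined full signal and DMSO baseline. Curves fitted to Hill model gave IC50 and efficacy.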

[17] = biological target: Bile acid receptor (Homo sapiens) (UniProt Q96RI1); test: qHTS assay for small molecule agonists of farnesoid X receptor signaling (AID 588527); conditions: HEK293T FXR-UAS-bla, beta-lactamase ratio, 16 h; stronger effect = higher value;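 note: series mostly up to about 77 µM; 0% = vehicle basal and 100% = reference agonist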
Sequence of Bile acid receptor (Homo sapiens) (Q96RI1 whole entry, looked up): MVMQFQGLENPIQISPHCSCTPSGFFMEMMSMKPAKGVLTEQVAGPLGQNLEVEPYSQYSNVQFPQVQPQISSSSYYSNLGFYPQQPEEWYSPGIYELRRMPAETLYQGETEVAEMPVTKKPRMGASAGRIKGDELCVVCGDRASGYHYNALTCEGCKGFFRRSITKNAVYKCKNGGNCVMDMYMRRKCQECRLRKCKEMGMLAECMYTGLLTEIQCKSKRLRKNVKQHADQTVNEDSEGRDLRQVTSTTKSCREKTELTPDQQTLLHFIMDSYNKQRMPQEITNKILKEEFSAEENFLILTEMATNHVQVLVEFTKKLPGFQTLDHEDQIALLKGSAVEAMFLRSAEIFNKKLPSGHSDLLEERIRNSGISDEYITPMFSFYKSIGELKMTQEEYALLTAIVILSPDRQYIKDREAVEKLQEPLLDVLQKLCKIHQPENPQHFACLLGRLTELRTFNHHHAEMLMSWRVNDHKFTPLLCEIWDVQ
Outline: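 Quantitative HTS used FXR-UAS-bla HEK293T cells with 16 h compound incubation at 37 C. EC50 values came from concentration-response curves normalized to chenodeoxycholic acid.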

[18] = qHTS assay for small molecule antagonists of peroxisome proliferator-activated receptor delta signaling (AID 588535; active = well fitted inhibition curve with a large enough effect in the signal ratio, with a control signal flat, not every such curve was filed as active; the % refers to the signal ratio;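 for max response: cells co-treated with a PPAR-delta agonist as stimulator during compound exposure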); conditions: HEK293T PPARd-UAS-bla, beta-lactamase FRET ratio, 18 h; 460 nm channel
Outline: (§1)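 Cell-based beta-lactamase assay in antagonist mode: 4000 HEK293T PPAR-delta-UAS-bla cells per well, 5 hr preincubation then 18 hr compound incubation at 37 C. IC50 obtained by Hill equation fitting.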

[19] = biological target: Peroxisome proliferator-activated receptor delta (Homo sapiens) (UniProt Q03181); test: as above
Outline: as §1

[20] = MultiTox-Fluor Cytotoxicity Assay - LYMP1-001 - Live Cells (AID 947; active = well fitted curve in the direction sought with a large enough effect; an effect the other way counts as inactive or inconclusive;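 note: 0% = DMSO only and full inhibition = tetraoctylammonium bromide control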)

[N-]=[N+]=[N-]
inactive: Potency [1] | Potency [2] | Potency [3] | activation [4] -7.88% | outcome [5] | outcome [6] | outcome [7] | Potency [8] | activity change % (negative = inhibition) [9] 7.76% | Potency [10] | Potency [11] | activation [12] -1.87% | activation [13] 0.007% | Potency [14]

Cc1ccc(N=C=O)cc1N=C=O
inactive: Potency [1] | Potency [2] | activation [4] 4.9% and -2.62% | outcome [15] | Potency [16] | outcome [7] | Potency [8] | activity change % (negative = inhibition) [9] -8.5% | Potency [10] | Potency [11] | activation [12] -2.11% and -1.5% | activation [13] 0.173% and 0.839%

O=C(Cl)c1ccccc1F
-9.33%: max response [18]
inactive: Potency [1] | Potency [2] | Potency [3] | activation [17] 2.29% | outcome [5] | outcome [19] | outcome [6] | Potency [16] | Potency [8] | activity change % (negative = inhibition) [9] -5.22% | Potency [10] | Potency [14]

C=C(Cl)CCl
inactive: Potency [1] | Potency [2] | Potency [3] | activation [4] -2.96% | outcome [15] | outcome [19] | outcome [6] | outcome [7] | Potency [8] | activity change % (negative = inhibition) [9] 0.727% | Potency [11] | activation [12] -0.495% | activation [13] 0.174% | Potency [14]
15.9%: max response [18]

CCNCC
21.4%: max response [18]
inactive: outcome [20] | Potency [1] | Potency [2] | activation [4] 0.672% | outcome [5] | outcome [19] | outcome [6] | Potency [16] | outcome [7] | Potency [8] | Potency [11] | Potency [14]

CC(=O)CCC(C)=O
-12.7%: max response [18]
inactive: Potency [1] | Potency [2] | Potency [3] | activation [4] -5.45% | outcome [19] | outcome [6] | outcome [7] | activity change % (negative = inhibition) [9] 15% | Potency [10] | Potency [11] | activation [12] 0.727% | activation [13] 0.108% | Potency [14]

OC[P+](CO)(CO)CO
inactive: outcome [20] | Potency [3] | activation [4] -0.662% and -6.97% | outcome [15] | outcome [5] | outcome [19] | outcome [6] | Potency [16] | Potency [8] | activity change % (negative = inhibition) [9] -18.1% and -15.5% | Potency [10] | activation [12] 4.85% and 1.14% | Potency [14]
-16.4%: max response [18]
active: Potency [1] 15.8 µM | Potency [2] 7.94 µM | Potency [11] 37.6 µM and 30.6 µM

CN(C)c1ccccc1
inactive: outcome [20] | Potency [1] | activation [17] -2.07% | activation [4] -11% | Potency [8] | activity change % (negative = inhibition) [9] -1.14% | Potency [10] | Potency [11] | activation [12] -3.2% | Potency [14]

O=[N+]([O-])c1ccccc1O
inactive: outcome [20] | Potency [1] | Potency [2] | activation [4] 0.494% | outcome [15] | Potency [16] | Potency [8] | activity change % (negative = inhibition) [9] -16.2% | Potency [10] | activation [12] -2.01%
